# Measured values from paper PMC9838217, “Structure of SALL4 zinc finger domain reveals link between AT-rich DNA binding and Okihiro syndrome”.
# Where a chain is given by its changes, count along the chain named.
# Columns and labels:
# Assay in all cases: HT-SELEX; high values mean tight binding
# Conditions in all cases: protein: recombinant; vector His6-GST; dsDNA, one strand shown
# SALL4 ZFC4 WT (HT-SELEX) = target: T1, SALL4 ZFC4 WT (HT-SELEX) (Mus musculus, UniProt Q8BX22 870-940)
# T1 sequence: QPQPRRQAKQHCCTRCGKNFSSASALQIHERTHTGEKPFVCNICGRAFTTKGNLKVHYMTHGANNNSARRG
# Outline: (§1)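 Recombinant mouse SALL4 zinc finger cluster 4 (residues 870–940, 1 µg), purified, was mixed with library DNA (1.5 µg in the first cycle, 200 ng thereafter) in 100 µl of buffer containing 10 mM Tris–HCl pH 7.5, 50 mM NaCl, poly(dI-dC) and DTT, and left for 10 min at room temperature. Complexes were captured on Ni2+ beads, washed, amplified by PCR and reselected for up to 6 cycles in triplicate, after which MiSeq sequencing and a 6-mer scan followed. Binding signal is the read fraction of each canonical k-mer, given as fold change relative to the starting random library.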
# [1] = target: T2, SALL4 ZFC4 R900W (HT-SELEX) (Mus musculus, UniProt Q8BX22 870-940, R900W)
# T2 sequence: T1 sequence with R31W
# Outline: as §1
# [2] = target: T3, SALL4 ZFC4 G921D (HT-SELEX) (Mus musculus, UniProt Q8BX22 870-940, G921D)
# T3 sequence: T1 sequence with G52D
# Outline: as §1
Sequence,binding signal (SALL4 ZFC4 WT (HT-SELEX)),binding signal [1],binding signal [2]
ATCGAC,0.576 ± 0.0406 fold-change vs cycle 0,0.632 ± 0.033 fold-change vs cycle 0,0.759 ± 0.0482 fold-change vs cycle 0
AAATGC,0.879 ± 0.0146 fold-change vs cycle 0,0.918 ± 0.025 fold-change vs cycle 0,0.969 ± 0.0401 fold-change vs cycle 0
ACCAGC,0.312 ± 0.0135 fold-change vs cycle 0,0.369 ± 0.00921 fold-change vs cycle 0,0.497 ± 0.0437 fold-change vs cycle 0
CCCTAC,0.441 ± 0.0346 fold-change vs cycle 0,0.512 ± 0.0309 fold-change vs cycle 0,0.603 ± 0.047 fold-change vs cycle 0
GGAGCA,0.352 ± 0.0189 fold-change vs cycle 0,0.423 ± 0.00792 fold-change vs cycle 0,0.543 ± 0.05 fold-change vs cycle 0
ACGTCT,0.744 ± 0.0352 fold-change vs cycle 0,0.85 ± 0.0392 fold-change vs cycle 0,0.941 ± 0.0281 fold-change vs cycle 0
CATATG,1.44 ± 0.156 fold-change vs cycle 0,1.37 ± 0.112 fold-change vs cycle 0,1.32 ± 0.0777 fold-change vs cycle 0
GGACAC,0.362 ± 0.012 fold-change vs cycle 0,0.454 ± 0.013 fold-change vs cycle 0,0.559 ± 0.0612 fold-change vs cycle 0
CCTTTC,0.765 ± 0.031 fold-change vs cycle 0,0.942 ± 0.0414 fold-change vs cycle 0,0.934 ± 0.0409 fold-change vs cycle 0
CTTTTC,1.14 ± 0.0195 fold-change vs cycle 0,1.29 ± 0.0412 fold-change vs cycle 0,1.218 ± 0.00999 fold-change vs cycle 0
TAGATA,2.23 ± 0.154 fold-change vs cycle 0,2.04 ± 0.12 fold-change vs cycle 0,1.84 ± 0.212 fold-change vs cycle 0
ACTCAG,0.865 ± 0.0453 fold-change vs cycle 0,0.97 ± 0.0144 fold-change vs cycle 0,0.994 ± 0.0115 fold-change vs cycle 0
CCGAAC,0.325 ± 0.00544 fold-change vs cycle 0,0.387 ± 0.0114 fold-change vs cycle 0,0.512 ± 0.0786 fold-change vs cycle 0
AACGAG,0.782 ± 0.0393 fold-change vs cycle 0,0.894 ± 0.0693 fold-change vs cycle 0,0.934 ± 0.0683 fold-change vs cycle 0
AACGTG,0.697 ± 0.0529 fold-change vs cycle 0,0.827 ± 0.0416 fold-change vs cycle 0,0.87 ± 0.0436 fold-change vs cycle 0
AATAAA,3.71 ± 0.274 fold-change vs cycle 0,2.68 ± 0.197 fold-change vs cycle 0,2.21 ± 0.297 fold-change vs cycle 0
AAGTAG,1.32 ± 0.0481 fold-change vs cycle 0,1.52 ± 0.0706 fold-change vs cycle 0,1.39 ± 0.0907 fold-change vs cycle 0
CTCCAC,0.493 ± 0.0188 fold-change vs cycle 0,0.564 ± 0.0173 fold-change vs cycle 0,0.646 ± 0.0596 fold-change vs cycle 0
AAAATC,1.66 ± 0.102 fold-change vs cycle 0,1.58 ± 0.0564 fold-change vs cycle 0,1.53 ± 0.0679 fold-change vs cycle 0
CAATCG,0.623 ± 0.00929 fold-change vs cycle 0,0.726 ± 0.0311 fold-change vs cycle 0,0.821 ± 0.0438 fold-change vs cycle 0

Sequence,binding signal (SALL4 ZFC4 WT (HT-SELEX)),binding signal [1],binding signal [2]
GTAGGA,0.827 ± 0.0404 fold-change vs cycle 0,0.946 ± 0.029 fold-change vs cycle 0,0.948 ± 0.0466 fold-change vs cycle 0
ATGGTA,1.45 ± 0.0382 fold-change vs cycle 0,1.48 ± 0.0495 fold-change vs cycle 0,1.4 ± 0.052 fold-change vs cycle 0
GAGCAA,0.613 ± 0.0271 fold-change vs cycle 0,0.69 ± 0.0379 fold-change vs cycle 0,0.797 ± 0.00723 fold-change vs cycle 0
CGACTC,0.311 ± 0.0133 fold-change vs cycle 0,0.391 ± 0.0309 fold-change vs cycle 0,0.53 ± 0.0873 fold-change vs cycle 0
CGATGA,0.734 ± 0.0173 fold-change vs cycle 0,0.797 ± 0.0326 fold-change vs cycle 0,0.875 ± 0.0214 fold-change vs cycle 0
CTTACC,0.909 ± 0.0427 fold-change vs cycle 0,1.06 ± 0.0534 fold-change vs cycle 0,1.02 ± 0.0246 fold-change vs cycle 0
CGAGAC,0.365 ± 0.0341 fold-change vs cycle 0,0.454 ± 0.0153 fold-change vs cycle 0,0.565 ± 0.0671 fold-change vs cycle 0
CGTACG,0.303 ± 0.0125 fold-change vs cycle 0,0.389 ± 0.029 fold-change vs cycle 0,0.481 ± 0.0656 fold-change vs cycle 0
CACACG,0.405 ± 0.0118 fold-change vs cycle 0,0.525 ± 0.0166 fold-change vs cycle 0,0.649 ± 0.0779 fold-change vs cycle 0
CACCTG,0.456 ± 0.0357 fold-change vs cycle 0,0.549 ± 0.0259 fold-change vs cycle 0,0.631 ± 0.0331 fold-change vs cycle 0
ACGTCC,0.359 ± 0.021 fold-change vs cycle 0,0.454 ± 0.0124 fold-change vs cycle 0,0.562 ± 0.0557 fold-change vs cycle 0
CAGTGC,0.318 ± 0.0186 fold-change vs cycle 0,0.355 ± 0.00797 fold-change vs cycle 0,0.491 ± 0.0442 fold-change vs cycle 0
ACTAAT,2.16 ± 0.0523 fold-change vs cycle 0,2.13 ± 0.102 fold-change vs cycle 0,1.86 ± 0.174 fold-change vs cycle 0
ATCTCG,0.777 ± 0.0506 fold-change vs cycle 0,0.837 ± 0.0514 fold-change vs cycle 0,0.933 ± 0.0422 fold-change vs cycle 0
AAGCTA,1.18 ± 0.0764 fold-change vs cycle 0,1.3 ± 0.0578 fold-change vs cycle 0,1.28 ± 0.0869 fold-change vs cycle 0
TAGTCA,1.26 ± 0.0279 fold-change vs cycle 0,1.4 ± 0.0422 fold-change vs cycle 0,1.34 ± 0.0704 fold-change vs cycle 0
ATTTAG,1.79 ± 0.0993 fold-change vs cycle 0,1.83 ± 0.0928 fold-change vs cycle 0,1.64 ± 0.15 fold-change vs cycle 0
TCGAAA,0.999 ± 0.0813 fold-change vs cycle 0,1.02 ± 0.0328 fold-change vs cycle 0,1.06 ± 0.0355 fold-change vs cycle 0
AACTCT,1.39 ± 0.0293 fold-change vs cycle 0,1.52 ± 0.0171 fold-change vs cycle 0,1.47 ± 0.0843 fold-change vs cycle 0
AGGTGC,0.324 ± 0.00829 fold-change vs cycle 0,0.389 ± 0.0132 fold-change vs cycle 0,0.519 ± 0.0738 fold-change vs cycle 0

Sequence,binding signal (SALL4 ZFC4 WT (HT-SELEX)),binding signal [1],binding signal [2]
CCTCCA,0.517 ± 0.0262 fold-change vs cycle 0,0.603 ± 0.0398 fold-change vs cycle 0,0.687 ± 0.0633 fold-change vs cycle 0
ACCTAT,1.37 ± 0.0376 fold-change vs cycle 0,1.45 ± 0.0775 fold-change vs cycle 0,1.43 ± 0.0809 fold-change vs cycle 0
ATCTGA,1.33 ± 0.0639 fold-change vs cycle 0,1.39 ± 0.0686 fold-change vs cycle 0,1.35 ± 0.119 fold-change vs cycle 0
GGTGTA,0.751 ± 0.0241 fold-change vs cycle 0,0.855 ± 0.0293 fold-change vs cycle 0,0.889 ± 0.0301 fold-change vs cycle 0
GCTCAA,0.548 ± 0.03 fold-change vs cycle 0,0.644 ± 0.0305 fold-change vs cycle 0,0.763 ± 0.038 fold-change vs cycle 0
ATATAC,2.19 ± 0.164 fold-change vs cycle 0,1.98 ± 0.103 fold-change vs cycle 0,1.78 ± 0.131 fold-change vs cycle 0
ACAGCA,0.623 ± 0.0211 fold-change vs cycle 0,0.694 ± 0.0191 fold-change vs cycle 0,0.793 ± 0.0143 fold-change vs cycle 0
CCAGAG,0.463 ± 0.0303 fold-change vs cycle 0,0.544 ± 0.0428 fold-change vs cycle 0,0.625 ± 0.0553 fold-change vs cycle 0
CTCAGA,0.791 ± 0.0265 fold-change vs cycle 0,0.909 ± 0.0246 fold-change vs cycle 0,0.948 ± 0.031 fold-change vs cycle 0
GATTCA,1.35 ± 0.0551 fold-change vs cycle 0,1.38 ± 0.0852 fold-change vs cycle 0,1.33 ± 0.0688 fold-change vs cycle 0
CTAACA,1.32 ± 0.0481 fold-change vs cycle 0,1.48 ± 0.0428 fold-change vs cycle 0,1.41 ± 0.0893 fold-change vs cycle 0
ACAAGA,1.29 ± 0.0493 fold-change vs cycle 0,1.52 ± 0.0767 fold-change vs cycle 0,1.39 ± 0.105 fold-change vs cycle 0
GAGGGA,0.53 ± 0.0239 fold-change vs cycle 0,0.609 ± 0.0584 fold-change vs cycle 0,0.684 ± 0.0537 fold-change vs cycle 0
GTCATA,1.45 ± 0.0661 fold-change vs cycle 0,1.36 ± 0.05 fold-change vs cycle 0,1.34 ± 0.0974 fold-change vs cycle 0
AAAGCT,1.01 ± 0.0609 fold-change vs cycle 0,1.13 ± 0.0411 fold-change vs cycle 0,1.17 ± 0.0323 fold-change vs cycle 0
ACCCTC,0.489 ± 0.00987 fold-change vs cycle 0,0.562 ± 0.0409 fold-change vs cycle 0,0.66 ± 0.0504 fold-change vs cycle 0
AGCAGA,0.694 ± 0.0089 fold-change vs cycle 0,0.815 ± 0.0131 fold-change vs cycle 0,0.857 ± 0.0135 fold-change vs cycle 0
GCTGAA,0.582 ± 0.0146 fold-change vs cycle 0,0.67 ± 0.0322 fold-change vs cycle 0,0.774 ± 0.0356 fold-change vs cycle 0
ATTAGC,1.14 ± 0.0454 fold-change vs cycle 0,1.18 ± 0.016 fold-change vs cycle 0,1.2 ± 0.034 fold-change vs cycle 0
TTGCAA,1.13 ± 0.0202 fold-change vs cycle 0,1.09 ± 0.0477 fold-change vs cycle 0,1.146 ± 0.00914 fold-change vs cycle 0
